# Measured values taken from publication PMC5540273 (PLoS ONE, 2017).
# How the values were obtained:
# Settings in all cases: concentration: 1 μM, replicates: in singlicate; n = 1
# [1] = system: SRPK2
# [2] = system: SRPK3
# [3] = system: STK16
# [4] = system: STK33
# [5] = system: STK35
# [6] = system: STK36
# [7] = system: STK39
# [8] = system: SYK
# [9] = system: SgK110
# [10] = system: T1, TAK1
# T1 construct: gene MAP3K7
# [11] = system: TAOK1
# [12] = system: TAOK2
# [13] = system: TAOK3
# [14] = system: TBK1
# [15] = system: TEC
# [16] = system: TESK1
# [17] = system: TGFBR1
# [18] = system: TGFBR2
# [19] = system: TIE1
# [20] = system: T2, TIE2
# T2 construct: gene TEK
# 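Also: KINOMEscan kinase panel screen.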
SMILES,%Inh [1],%Inh [2],%Inh [3],%Inh [4],%Inh [5],%Inh [6],%Inh [7],%Inh [8],%Inh [9],%Inh [10],%Inh [11],%Inh [12],%Inh [13],%Inh [14],%Inh [15],%Inh [16],%Inh [17],%Inh [18],%Inh [19],%Inh [20]
Cn1cncc1C(=O)NC1CCN(c2ccnc(Nc3ccc(F)cc3)n2)C1 (centres unmarked) [GSK1379717],0%,0%,17%,0%,0%,0%,0%,5%,6%,0%,0%,0%,0%,9%,4%,98.9%,26%,0%,0%,0%
O=C(Nc1n[nH]c2cc(-c3ccsc3)ccc12)C1CC1 [SB-732932],0%,75%,23%,0%,0%,2%,0%,13%,0%,7%,64%,8%,26%,9%,32%,9%,0%,0%,11%,11%
Fc1ccc(-c2nc[nH]c2-c2ccncc2)cc1 [SB-217360],0%,3%,14%,1%,0%,0%,0%,33%,15%,0%,0%,40%,7%,48%,0%,0%,37%,53%,0%,3%
Cn1cncc1-c1cc2c(Nc3ccc(OCc4ccccc4)cc3)ncnc2cn1 [GW281179],0%,0%,4%,0%,0%,0%,12%,27%,0%,0%,0%,0%,0%,0%,0%,35%,0%,0%,0%,0%
Cc1c(Cn2c3ccccc3n3c(=O)cc(N4CCOCC4)nc23)cccc1C(F)(F)F [GSK2306394],0%,0%,11%,6%,0%,0%,0%,5%,0%,0%,0%,0%,0%,13%,1%,0%,0%,10%,6%,0%
CC(=O)c1cccc(NC(=O)NC2CCN(c3ccnc(Nc4ccc(F)cc4)n3)C2)c1 (centres unmarked) [GSK1379710],28%,0%,1%,6%,1%,0%,25%,29%,0%,0%,2%,0%,11%,18%,4%,20%,38%,0%,0%,0%
Cl.Cl.Cl.N#Cc1ccc(CCNc2nccc(-c3cccc(CN4CCNCC4)c3)n2)cc1 [GSK2137462],0%,0%,22%,100%,0%,0%,0%,9%,23%,4%,0%,2%,0%,19%,0%,11%,0%,0%,2%,0%
Fc1ccc(-c2nc3n(c2-c2ccncc2)CCS3)cc1 [GI98581],0%,0%,0%,1%,0%,7%,0%,28%,0%,0%,0%,0%,0%,5%,1%,23%,26%,8%,19%,0%
COc1cccc(NC(=O)Nc2ccc(C)c(-c3ccc(C(=O)Nc4ccncc4)cc3)c2)c1 [GSK1398474],0%,27%,11%,0%,0%,51%,33%,40%,0%,0%,0%,0%,4%,29%,5%,19%,0%,0%,0%,0%
COc1ccc(Nc2nccc(N3CCC(NC(=O)c4cc5ccccc5s4)C3)n2)cc1 (centres unmarked) [GSK1379738],0%,0%,19%,0%,0%,0%,0%,13%,0%,0%,0%,0%,0%,22%,12%,30%,17%,0%,0%,0%
COC(=O)C(Cc1ccccc1)NC(=O)NC1CCN(c2ccnc(Nc3ccc(F)cc3)n2)C1 (centres unmarked) [GSK1379714],38%,0%,19%,8%,0%,31%,10%,34%,0%,0%,0%,0%,0%,21%,0%,16%,20%,0%,16%,0%
O=c1cc(N2CCOCC2)nc2n(Cc3ccccc3F)ccn12 [GSK2297428],0%,0%,0%,0%,0%,0%,0%,21%,0%,0%,0%,0%,0%,15%,0%,3%,0%,0%,0%,0%
CS(=O)(=O)CCNCc1nc(-c2ccc3ncnc(Nc4ccc(OCc5ccccc5)c(Cl)c4)c3c2)cs1.Cl [GW582764],36%,0%,0%,0%,0%,0%,4%,20%,0%,0%,0%,0%,0%,0%,0%,19%,58%,0%,0%,0%
COC(=O)c1cccc(NC(=O)NC2CCN(c3ccnc(Nc4ccc(F)cc4)n3)C2)c1 (centres unmarked) [GSK1379725],0%,0%,0%,0%,0%,0%,1%,17%,0%,0%,0%,0%,0%,0%,0%,15%,0%,0%,0%,0%
Cc1c(Cn2c(C)c(C)n3c(=O)cc(N4CCOCC4)nc23)cccc1C(F)(F)F [GSK2328680],45%,2%,0%,65%,0%,0%,0%,32%,0%,0%,0%,0%,0%,9%,5%,22%,9%,0%,54%,0%
O=C(Nc1n[nH]c2nc(-c3ccco3)c(Br)cc12)C1CCN(Cc2ccccc2)C1.O=C(O)[C@H](O)[C@@H](O)C(=O)O (centres unmarked) [SB-742034],0%,0%,57%,23%,0%,29%,1%,0%,37%,22%,0%,0%,10%,18%,8%,23%,0%,21%,0%,17%
